Results reported in PubChem BioAssay (NCATS).
Values without a mark were called inactive. Records with an inconclusive call do not appear. Where a call stands in place of a potency, no number is given. The source made the active and inactive calls. Unless noted, the call rests on the fitted dose curve; in most records, active means well fitted curve in the direction sought with a large enough effect; inconclusive means small, poorly fitted or top-dose-only effect, or another doubt; inactive means no such curve, though single readings can be large; an effect the other way counts as inactive or inconclusive. Non-standard residues stand in square brackets, D forms with d. Residues, ends and D or L forms follow the SMILES beside them.

Columns and labels:
[1] = target: Cytochrome P450 1A2 (Homo sapiens) (UniProt P05177); assay: p450-cyp1a2 (AID 410; calls by dose curve; further: potency means the concentration at half of the fitted maximal effect)
Procedure, shortened: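 Read-out is luminescence from luciferin produced by CYP1A2 demethylation of Luciferin-ME (100uM, at Km). Detection reagent stopped the 60 min NADPH-dependent reaction; signals were normalized to 57 uM furafylline.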

[2] = target: Glucocorticoid receptor (Homo sapiens) (UniProt P04150); assay: GR-GFP Redistribution (AID 450;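 active means compounds whose dose series gives a full or clear partial fitted curve of increased nuclear translocation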; further: potency means the concentration at half of the fitted maximal effect); details: U2OS GR-GFP nuclear translocation, laser cytometry, 2 h
[3] = target: Glucocorticoid receptor (Homo sapiens) (UniProt P04150); assay: GR-EFC Redistribution (AID 451; calls by dose curve; further: potency means the concentration at half of the fitted maximal effect); details: CHO-K1 GR-EFC translocation, beta-gal luminescence, 2 h
Procedure, shortened: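 Translocation of GR-ED fusion to nuclear EA restores b-gal, read by luminescence after 1 h room-temperature detection. Engineered CHO-K1 biosensor cells, 1,000/well, exposed 2 h at 37 C to titrations up to 46 uM final.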

[4] = target: Mitogen-activated protein kinase 10 (Mus musculus) (UniProt Q61831); assay: JNK3 AlphaScreen Assay (AID 530; active means well fitted curve in either direction with a large enough effect, not every such curve was filed as active;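 further: kinase came from lysate of stimulated human HepG2 cells; signal reports phosphorylation of biotinylated GST-cJun 1-79 at Ser73 with 10 µM ATP; series mostly up to about 57 µM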)
Procedure, shortened: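 Kinase buffer: 20 mM Tris-HCl pH 7.6, 10 mM MgCl2, 1 mM DTT, 0.1 mM Na3VO4, 0.01% Tween-20; ATP 10 uM. Substrate biotin-GST-cJun(1-79), enzyme from activated HepG2 lysates. Detection by Ser73 phospho-antibody AlphaScreen.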

[5] = target: Cytochrome P450 2C9 (Homo sapiens) (UniProt P11712); assay: qHTS Assay for Inhibitors and Substrates of Cytochrome P450 2C9 (AID 883); further: potency means the concentration at half of the fitted maximal effect; nearly all actives have a fitted effect of over 60% in size
Procedure, shortened: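 Luminescent read-out of deoxyluciferin hydroxylation, normalized to 57uM sulphaphenazole (AC100). Reaction: 10nM enzyme, 100uM Luciferin-H (equal to KM), 25mM KPO4, 10 min compound preincubation, then 60 min with NADPH regeneration, both at 37C.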

[6] = target: Cytochrome P450 3A4 (Homo sapiens) (UniProt P08684); assay: qHTS Assay for Activators of Cytochrome P450 3A4 (AID 885); further: nearly all actives have a fitted effect of over 65% in size
Procedure, shortened: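 Human CYP3A4 dealkylates Luciferin-PPXE to luciferin, which luciferase detection converts to light. Substrate was at its KM (25uM), buffer 200mM KPO4, reaction 60 min at RT.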

[7] = target: DNA dC->dU-editing enzyme APOBEC-3G (Homo sapiens) (UniProt Q9HC16); assay: qHTS for inhibitors of Vif-A3G interactions: Validation (AID 588379)
Procedure, shortened: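 Yellow fluorescence (Ex 488, Em 500-530) of Vif-coexpressing HeLa A3G-eYFP cells, scanned by Acumen cytometer, reports blocked A3G degradation. Cells plated at 700/well overnight at 37 deg C before compound addition, then a further overnight compound incubation at 37 deg C.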

[8] = tested on: Zika virus NS2B-NS3 protease; assay: Primary screen GU AMC qHTS for Zika virus inhibitors (AID 1347154); further: nearly all actives have a fitted effect of over 70% in size
Procedure, shortened: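 Fluorogenic AMC-substrate cleavage by noncovalent NS2B-NS3 protease complex (25 nM, pH 8.0 Tris buffer with Tween 20) followed for 15 minutes at room temperature (~20% conversion). Percent inhibition from ex340/em450 signal change, fitted by 4-parameter Hill equation.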

[9] = Primary qHTS for small molecule stabilizers of the endoplasmic reticulum resident proteome: Secreted ER Calcium Modulated Protein (SERCaMP) assay (AID 1508630)
Procedure, shortened: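 The SH-SY5Y reporter protocol was run at 3 concentrations up to 38.3 uM (primary) or 11 concentrations (follow-up): 16 h compound, 100 nM thapsigargin for 4 h, then extracellular luciferase luminescence.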

[10] = target: 3',5'-cyclic-AMP phosphodiesterase 4B (Homo sapiens) (UniProt Q07343); assay: qHTS Assay for Inhibitors of PDE-IV (AID 607; active means well fitted activation curve with a large enough effect in the main read-out, with a control signal flat, not every such curve was filed as active)
Procedure, shortened: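 HEK293 ACTOne cells with CNG channel (1000/well), endogenous PDE4; membrane potential dye, compounds up to 22.9 uM final. Fluorescence Ex 535/Em 590; RO 20-1724 (100 uM final) as reference.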

[11] = target: Ubiquitin carboxyl-terminal hydrolase 1 (Homo sapiens) (UniProt O94782); assay: Inhibitors of USP1/UAF1: Pilot qHTS (AID 504865);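 further: rhodamine fluorescence freed from ubiquitin-rhodamine substrate followed over time; top concentration of the series differs between compounds; nearly all actives have a fitted effect of over 35% in size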
Procedure, shortened: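 1nM USP1/UAF1 + cpd, 15 min RT; start w/ Ub-Rho 150nM final; kinetic FL 480/540 nm, 6 reads q60 s. Buffer 50mM HEPES pH 7.8, 0.5mM EDTA, 1mM TCEP, 0.01% Tween-20, 0.1 mg/ml BSA.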

[12] = target: Cytochrome P450 3A4 (Homo sapiens) (UniProt P08684); assay: qHTS Assay for Inhibitors and Substrates of Cytochrome P450 3A4 (AID 884); further: potency means the concentration at half of the fitted maximal effect; nearly all actives have a fitted effect of over 50% in size
Procedure, shortened: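 Luminescent readout of luciferin produced by CYP3A4 (20 nM) dealkylation of Luciferin-PPXE, 25 uM (its KM). NADPH-driven reaction ran 60 min at RT after 10 min compound preincubation; data scaled to 57 uM ketoconazole as 100% inhibition.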

[13] = target: Cytochrome P450 2D6 (Homo sapiens) (UniProt P10635); assay: qHTS Assay for Inhibitors and Substrates of Cytochrome P450 2D6 (AID 891); further: potency means the concentration at half of the fitted maximal effect; nearly all actives have a fitted effect of over 60% in size
Procedure, shortened: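 Luminescent read-out of luciferin formed by 5 nM human CYP2D6 demethylating 30 uM Luciferin-ME EGE (Km level) over 60 min at room temperature after NADPH regeneration addition. Data normalized to full inhibition by 1.43 uM quinidine.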

[14] = target: Cytochrome P450 2C19 (Homo sapiens) (UniProt P33261); assay: qHTS Assay for Inhibitors and Substrates of Cytochrome P450 2C19 (AID 899); further: potency means the concentration at half of the fitted maximal effect; nearly all actives have a fitted effect of over 60% in size
Procedure, shortened: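 Luminescence readout of luciferin formed from 10uM Luciferin-H EGE (KM level) by 5 nM CYP2C19 in 50mM KPO4. 60 min NADPH-driven reaction at 37C after 10 min compound preincubation; data scaled to 57uM ketoconazole inhibition.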

Chain of Cytochrome P450 1A2 (Homo sapiens) (P05177 whole entry, looked up): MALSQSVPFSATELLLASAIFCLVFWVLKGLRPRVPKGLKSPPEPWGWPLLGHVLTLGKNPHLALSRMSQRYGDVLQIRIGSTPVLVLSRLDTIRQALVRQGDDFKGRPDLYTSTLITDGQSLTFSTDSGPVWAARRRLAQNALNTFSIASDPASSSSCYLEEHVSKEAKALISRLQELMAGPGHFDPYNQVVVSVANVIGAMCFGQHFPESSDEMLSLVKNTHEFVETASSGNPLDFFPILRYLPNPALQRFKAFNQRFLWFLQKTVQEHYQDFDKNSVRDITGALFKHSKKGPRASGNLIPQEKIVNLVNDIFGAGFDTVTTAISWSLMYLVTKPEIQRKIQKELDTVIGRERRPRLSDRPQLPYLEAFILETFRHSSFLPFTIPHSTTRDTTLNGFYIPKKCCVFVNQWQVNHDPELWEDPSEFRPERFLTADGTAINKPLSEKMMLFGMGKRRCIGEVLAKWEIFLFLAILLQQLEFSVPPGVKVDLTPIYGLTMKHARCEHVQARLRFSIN
Chain of 3',5'-cyclic-AMP phosphodiesterase 4B (Homo sapiens) (Q07343 whole entry, looked up): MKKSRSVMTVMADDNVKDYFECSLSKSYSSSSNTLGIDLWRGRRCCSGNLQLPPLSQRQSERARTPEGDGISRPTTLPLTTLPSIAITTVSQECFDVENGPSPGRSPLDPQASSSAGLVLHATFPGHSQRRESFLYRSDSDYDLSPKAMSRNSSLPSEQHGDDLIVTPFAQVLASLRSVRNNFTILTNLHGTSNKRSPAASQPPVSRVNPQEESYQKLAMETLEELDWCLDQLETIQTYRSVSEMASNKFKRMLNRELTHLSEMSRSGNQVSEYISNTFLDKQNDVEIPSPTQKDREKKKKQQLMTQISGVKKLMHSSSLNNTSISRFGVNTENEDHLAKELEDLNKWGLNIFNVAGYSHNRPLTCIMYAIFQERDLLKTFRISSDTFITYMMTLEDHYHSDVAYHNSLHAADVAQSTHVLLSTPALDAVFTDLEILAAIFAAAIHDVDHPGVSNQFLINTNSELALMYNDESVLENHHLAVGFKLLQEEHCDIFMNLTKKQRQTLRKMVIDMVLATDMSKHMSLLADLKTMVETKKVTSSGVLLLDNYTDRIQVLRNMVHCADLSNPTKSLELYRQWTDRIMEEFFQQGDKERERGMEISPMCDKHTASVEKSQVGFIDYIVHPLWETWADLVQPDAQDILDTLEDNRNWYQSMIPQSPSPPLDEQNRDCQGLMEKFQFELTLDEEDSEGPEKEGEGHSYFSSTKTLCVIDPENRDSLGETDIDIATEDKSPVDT
Chain of DNA dC->dU-editing enzyme APOBEC-3G (Homo sapiens) (Q9HC16 whole entry, looked up): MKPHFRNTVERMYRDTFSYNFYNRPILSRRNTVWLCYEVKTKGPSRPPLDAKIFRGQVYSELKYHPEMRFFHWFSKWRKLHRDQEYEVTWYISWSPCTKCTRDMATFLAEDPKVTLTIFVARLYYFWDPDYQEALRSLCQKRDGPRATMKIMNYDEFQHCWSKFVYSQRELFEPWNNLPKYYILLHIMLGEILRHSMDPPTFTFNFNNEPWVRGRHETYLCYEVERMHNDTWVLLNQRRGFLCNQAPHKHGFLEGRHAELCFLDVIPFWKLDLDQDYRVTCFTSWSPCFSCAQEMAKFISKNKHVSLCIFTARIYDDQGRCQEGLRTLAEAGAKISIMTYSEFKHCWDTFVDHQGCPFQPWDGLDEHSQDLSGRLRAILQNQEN
Chain of Ubiquitin carboxyl-terminal hydrolase 1 (Homo sapiens) (O94782 whole entry, looked up): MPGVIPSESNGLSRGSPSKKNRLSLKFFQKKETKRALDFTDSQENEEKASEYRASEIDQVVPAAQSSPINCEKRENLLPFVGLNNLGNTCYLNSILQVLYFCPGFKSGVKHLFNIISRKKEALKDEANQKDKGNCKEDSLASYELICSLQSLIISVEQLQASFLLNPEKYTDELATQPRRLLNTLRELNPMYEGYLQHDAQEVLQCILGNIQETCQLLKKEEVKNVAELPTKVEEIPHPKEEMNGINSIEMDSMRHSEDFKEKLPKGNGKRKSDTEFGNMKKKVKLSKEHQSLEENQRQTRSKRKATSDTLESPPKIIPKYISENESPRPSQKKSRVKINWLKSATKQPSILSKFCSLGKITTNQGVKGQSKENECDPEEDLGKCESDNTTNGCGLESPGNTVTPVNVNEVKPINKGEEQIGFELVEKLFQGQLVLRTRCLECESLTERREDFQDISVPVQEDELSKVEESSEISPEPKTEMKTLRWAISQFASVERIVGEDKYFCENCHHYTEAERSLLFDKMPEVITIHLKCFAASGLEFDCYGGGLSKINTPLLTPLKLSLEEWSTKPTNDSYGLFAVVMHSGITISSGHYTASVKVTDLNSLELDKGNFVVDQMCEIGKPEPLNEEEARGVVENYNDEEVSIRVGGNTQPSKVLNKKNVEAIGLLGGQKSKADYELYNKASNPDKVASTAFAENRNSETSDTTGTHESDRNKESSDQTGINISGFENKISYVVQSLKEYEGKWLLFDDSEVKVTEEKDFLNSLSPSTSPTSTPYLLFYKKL
Chain of Glucocorticoid receptor (Homo sapiens) (P04150 whole entry, looked up, the tested form may be a part): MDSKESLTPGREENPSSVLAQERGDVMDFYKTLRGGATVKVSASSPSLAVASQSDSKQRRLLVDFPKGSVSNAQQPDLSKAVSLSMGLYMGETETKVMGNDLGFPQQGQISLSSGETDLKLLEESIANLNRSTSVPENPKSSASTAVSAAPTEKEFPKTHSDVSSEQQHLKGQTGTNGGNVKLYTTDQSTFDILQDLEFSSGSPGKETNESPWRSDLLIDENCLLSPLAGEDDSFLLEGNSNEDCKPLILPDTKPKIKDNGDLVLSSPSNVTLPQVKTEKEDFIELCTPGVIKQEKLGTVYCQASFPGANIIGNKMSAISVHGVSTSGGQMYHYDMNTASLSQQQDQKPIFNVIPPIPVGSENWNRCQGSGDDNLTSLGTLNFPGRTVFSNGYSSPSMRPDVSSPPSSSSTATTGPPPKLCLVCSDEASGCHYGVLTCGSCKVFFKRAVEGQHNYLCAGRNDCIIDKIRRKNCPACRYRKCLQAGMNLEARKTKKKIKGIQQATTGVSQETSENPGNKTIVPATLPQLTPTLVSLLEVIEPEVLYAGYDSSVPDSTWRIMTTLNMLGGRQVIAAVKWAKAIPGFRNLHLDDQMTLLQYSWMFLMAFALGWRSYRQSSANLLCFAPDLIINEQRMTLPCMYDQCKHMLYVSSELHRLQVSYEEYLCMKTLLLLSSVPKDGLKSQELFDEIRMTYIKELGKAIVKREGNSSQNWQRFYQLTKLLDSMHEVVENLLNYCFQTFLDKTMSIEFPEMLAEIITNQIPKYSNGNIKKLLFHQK
Chain of Cytochrome P450 3A4 (Homo sapiens) (P08684 whole entry, looked up): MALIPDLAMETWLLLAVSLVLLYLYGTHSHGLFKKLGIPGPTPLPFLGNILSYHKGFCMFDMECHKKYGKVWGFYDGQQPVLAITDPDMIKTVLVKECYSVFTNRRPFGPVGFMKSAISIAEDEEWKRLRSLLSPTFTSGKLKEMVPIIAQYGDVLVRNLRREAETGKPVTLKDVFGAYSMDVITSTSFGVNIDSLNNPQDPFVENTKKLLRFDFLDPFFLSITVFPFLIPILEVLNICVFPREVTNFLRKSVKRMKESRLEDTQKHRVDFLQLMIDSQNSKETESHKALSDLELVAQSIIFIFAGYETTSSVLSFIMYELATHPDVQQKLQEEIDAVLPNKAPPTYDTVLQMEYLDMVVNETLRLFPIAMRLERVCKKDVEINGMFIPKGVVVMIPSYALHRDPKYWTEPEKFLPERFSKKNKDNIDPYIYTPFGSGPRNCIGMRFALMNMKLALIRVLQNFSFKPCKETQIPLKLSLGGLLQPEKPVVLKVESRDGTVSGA
Chain of Cytochrome P450 2D6 (Homo sapiens) (P10635 whole entry, looked up): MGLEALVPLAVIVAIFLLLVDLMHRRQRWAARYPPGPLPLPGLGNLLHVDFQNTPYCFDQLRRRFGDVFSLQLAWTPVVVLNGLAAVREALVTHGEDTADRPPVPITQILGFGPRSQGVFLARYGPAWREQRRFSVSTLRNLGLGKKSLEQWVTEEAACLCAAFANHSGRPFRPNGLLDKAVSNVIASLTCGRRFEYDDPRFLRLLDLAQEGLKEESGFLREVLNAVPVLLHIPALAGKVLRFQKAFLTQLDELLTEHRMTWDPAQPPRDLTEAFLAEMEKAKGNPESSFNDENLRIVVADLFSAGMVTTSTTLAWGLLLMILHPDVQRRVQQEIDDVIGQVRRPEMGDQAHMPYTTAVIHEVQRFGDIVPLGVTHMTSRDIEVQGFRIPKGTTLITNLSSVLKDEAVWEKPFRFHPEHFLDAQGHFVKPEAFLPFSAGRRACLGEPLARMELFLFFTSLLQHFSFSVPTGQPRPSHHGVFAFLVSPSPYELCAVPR
Chain of Cytochrome P450 2C19 (Homo sapiens) (P33261 whole entry, looked up): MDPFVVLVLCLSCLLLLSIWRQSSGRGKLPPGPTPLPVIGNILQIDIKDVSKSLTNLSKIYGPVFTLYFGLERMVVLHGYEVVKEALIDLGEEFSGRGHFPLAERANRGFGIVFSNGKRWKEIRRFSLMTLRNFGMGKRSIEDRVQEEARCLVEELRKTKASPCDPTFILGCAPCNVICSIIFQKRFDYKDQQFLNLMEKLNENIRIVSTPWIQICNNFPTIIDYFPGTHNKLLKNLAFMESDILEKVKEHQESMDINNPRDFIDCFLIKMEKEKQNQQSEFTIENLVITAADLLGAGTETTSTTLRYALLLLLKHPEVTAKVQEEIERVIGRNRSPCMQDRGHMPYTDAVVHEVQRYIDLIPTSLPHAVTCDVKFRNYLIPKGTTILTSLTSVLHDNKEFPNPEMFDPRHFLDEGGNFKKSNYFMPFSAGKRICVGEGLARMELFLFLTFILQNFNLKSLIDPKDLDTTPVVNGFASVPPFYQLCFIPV

CS(=O)(=O)c1ccc(-c2cc(Br)sc2-c2ccc(F)cc2)cc1
Potency [1]: 0.398 µM (active)
Potency [2]: > 46 µM
Potency [3]: > 46 µM
Potency [4]: inactive
Potency [5]: 0.794 µM (active)
Potency [6]: inactive
Potency [7]: inactive
Potency [8]: inactive
Potency [9]: inactive

CC#CCOC(=O)C1=CCCN(C)C1
Potency [2]: > 46 µM
Potency [3]: > 46 µM
Potency [4]: inactive
Potency [10]: inactive
Potency [11]: inactive
Potency [7]: inactive
Potency [8]: inactive
Potency [9]: inactive

NCCCCCCCCCCNS(=O)(=O)c1cccc2c(Cl)cccc12
Potency [1]: 15.8 µM (active)
Potency [2]: > 46 µM
Potency [3]: > 46 µM
Potency [4]: inactive
Potency [5]: 0.0501 µM (active)
Potency [12]: 2.51 µM (active)
Potency [6]: inactive
Potency [13]: 1.26 µM (active)
Potency [14]: 0.0794 µM (active)
Potency [7]: inactive
Potency [8]: inactive
Potency [9]: inactive

Fc1ccc([C@H]2CCNC[C@H]2COc2ccc3c(c2)OCO3)cc1
Potency [1]: 3.16 µM (active)
Potency [2]: > 46 µM
Potency [4]: inactive
Potency [6]: inactive
Potency [11]: inactive
Potency [7]: inactive
Potency [8]: inactive
Potency [9]: inactive

O=C(c1ccc2c(c1)OCO2)N1CCCCC1
Potency [2]: > 46 µM
Potency [3]: > 46 µM
Potency [4]: inactive
Potency [10]: inactive
Potency [11]: inactive
Potency [7]: inactive
Potency [8]: inactive
Potency [9]: inactive

Cc1ccc(S(=O)(=O)/C=C\C#N)cc1
Potency [1]: 3.98 µM (active)
Potency [2]: > 46 µM
Potency [3]: > 46 µM
Potency [6]: inactive
Potency [13]: 0.0158 µM (active)
Potency [14]: 5.01 µM (active)
Potency [7]: inactive
Potency [8]: inactive
Potency [9]: inactive

O=C1C(=O)N(Cc2ccc(Cl)c(Cl)c2)c2ccccc21
Potency [1]: 12.6 µM (active)
Potency [2]: > 46 µM
Potency [3]: > 46 µM
Potency [6]: inactive
Potency [13]: 3.98 µM (active)
Potency [7]: inactive
Potency [8]: inactive
Potency [9]: inactive

C=CCN1CCN(c2nc3ccccc3nc2C#N)CC1
Potency [1]: 0.1 µM (active)
Potency [2]: > 46 µM
Potency [3]: > 46 µM
Potency [10]: inactive
Potency [6]: inactive
Potency [13]: 1.26 µM (active)
Potency [7]: inactive
Potency [8]: inactive
Potency [9]: inactive

CC[C@@H](C)[C@H]1O[C@]2(CC[C@@H]1C)C[C@@H]1C[C@H](C/C=C(/C)[C@H](O[C@@H]3C[C@H](OC)[C@H](O[C@@H]4C[C@H](OC)[C@@H](O)[C@H](C)O4)[C@H](C)O3)[C@@H](C)/C=C\C=C3CO[C@@H]4[C@H](O)C(C)=C[C@@H](C(=O)O1)[C@]34O)O2 (tested in a mixture with another compound)
Potency [1]: inactive
Potency [2]: > 46 µM
Potency [3]: > 46 µM
Potency [10]: inactive
Potency [7]: inactive
Potency [8]: inactive
Potency [9]: inactive

CSCC[C@H](C=O)NC(=O)[C@H](CC(C)C)NC(=O)[C@H](CC(C)C)NC(C)=O (Ac-Leu-Leu-[dM]-aldehyde)
Potency [1]: inactive
Potency [2]: > 46 µM
Potency [4]: inactive
Potency [10]: inactive
Potency [11]: inactive
Potency [7]: inactive
Potency [8]: inactive
Potency [9]: inactive
